In PubChem BioAssay (NCI):
This is part of a sample that, as a whole, favours compounds with a hit. Of some 79,000 tested, about 15% had one in any assay. The source made the active and inactive calls. Rule as the data show it: active = growth inhibition above about 70%; inactive = the rest.

Assays:
[1] = NCI Yeast Anticancer Drug Screen. Data for the wt1 strain (AID 149);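 also: 0% = growth of vehicle-treated wt1 cultures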; details: S. cerevisiae wt1 strain (SPY 50644) growth inhibition, active compounds read high
In short: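 Growth inhibition read against vehicle controls after compound exposure of the wt1 yeast strain.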

[2] = NCI Yeast Anticancer Drug Screen. Data for the rad50EPP+ strain (AID 151);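 also: 0% = growth of vehicle-treated control cultures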; details: S. cerevisiae rad50 mutant strain, active compounds read high
In short: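 One strain with a rad50 alteration (rad50EPP+) was compound-treated, its growth then compared to that of vehicle controls.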

[3] = NCI Yeast Anticancer Drug Screen. Data for the mgt1 strain (AID 153); details: S. cerevisiae mgt1 mutant growth inhibition, active compounds read high
In short: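 After exposure of the mgt1 yeast mutant to compound, growth was measured and reported as inhibition compared with vehicle controls.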

[4] = NCI Yeast Anticancer Drug Screen. Data for the rad50 strain (AID 155);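 also: 0% = growth of vehicle-only cultures of the same strain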; details: S. cerevisiae rad50 strain growth inhibition, active compounds read high
In short: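 Readout: growth inhibition relative to vehicle-treated cultures. Compound exposure was carried out in a genetically defined yeast strain deficient in DNA damage repair.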

[5] = NCI Yeast Anticancer Drug Screen. Data for the mec2-1 strain (AID 157); details: S. cerevisiae mec2-1 strain, active compounds read high
In short: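 Test agents were screened against the mec2-1 yeast strain, with defined DNA repair or cell cycle alteration. Growth was scored as inhibition against vehicle-only controls.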

[6] = NCI Yeast Anticancer Drug Screen. Data for the rad14 strain (AID 159);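 also: 0% = growth of vehicle-treated control cultures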; details: S. cerevisiae rad14 strain growth inhibition, active compounds read high
In short: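 Growth inhibition vs vehicle controls; genetically altered yeast strain (DNA damage repair defect) treated with test compounds.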

[7] = NCI Yeast Anticancer Drug Screen. Data for the sgs1 mgt1 strain (AID 161);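 also: 0% = growth of cultures given vehicle only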; details: S. cerevisiae sgs1 mgt1 strain, active compounds read high
In short: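 Inhibition of yeast growth, normalised to vehicle-treated controls, is reported for a strain bearing genetic alterations in DNA damage repair.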

[8] = NCI Yeast Anticancer Drug Screen. Data for the CLN2oe strain (AID 163);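 also: 0% = growth of vehicle-only control cultures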; details: S. cerevisiae CLN2oe strain, active compounds read high
In short: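 Here, growth inhibition in a cell-cycle-altered yeast strain after compound exposure was quantified against vehicle control growth.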

[9] = NCI Yeast Anticancer Drug Screen. Data for the cln2 rad14 strain (AID 165);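 also: 0% = growth equal to vehicle treated cultures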; details: S. cerevisiae cln2 rad14 strain, active compounds read high
In short: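 Growth of compound-exposed yeast (cln2 rad14 genotype) measured and expressed as inhibition relative to vehicle.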

[10] = NCI Yeast Anticancer Drug Screen. Data for the bub3 strain (AID 167); details: S. cerevisiae bub3 mutant strain, active compounds read high
In short: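 Readout: yeast growth inhibition, expressed relative to vehicle-only wells. The test organism is a mutant strain from a panel with lesions in DNA repair or checkpoint genes.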

[11] = NCI Yeast Anticancer Drug Screen. Data for the mlh1 strain (AID 171);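 also: 0% = growth of vehicle-treated control cultures of the same strain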; details: S. cerevisiae mlh1 strain growth inhibition, active compounds read high
In short: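 Here the genetically defined yeast mutant is grown with each compound, and the extent to which its growth falls below that of vehicle-exposed cells is reported.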

[12] = NCI Yeast Anticancer Drug Screen. Data for the sgs1 strain (AID 173);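 also: 0% = growth of vehicle-only control cultures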; details: S. cerevisiae sgs1 mutant, active compounds read high
In short: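 Relative growth inhibition, referenced to vehicle, was determined in a yeast strain with a defined alteration affecting DNA damage repair or cell cycle control after compound exposure.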

[13] = NCI Yeast Anticancer Drug Screen. Data for the mlh1 rad18 strain (AID 175); details: S. cerevisiae mlh1 rad18 strain growth inhibition, active compounds read high
In short: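 In this whole-cell yeast screen, a strain with altered DNA damage repair is challenged with compound, and its growth is measured against matched vehicle-treated controls.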

[14] = NCI Yeast Anticancer Drug Screen. Data for the rad18 strain (AID 177); details: S. cerevisiae rad18 mutant growth inhibition, active compounds read high
In short: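 Screen uses a yeast strain with a defined lesion in DNA damage repair; compound effect is read as loss of growth compared to untreated vehicle cultures.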

[15] = NCI Yeast Anticancer Drug Screen. Data for the wt2 strain (AID 169);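 also: 0% = growth of vehicle-treated yeast cultures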; details: S. cerevisiae wt2 strain growth inhibition, active compounds read high
In short: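 Genetically defined yeast strains from a DNA-repair/cell-cycle panel were used. Compound-exposed yeast growth was measured, and the inhibition was calculated relative to vehicle treatment.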

[16] = at 5.0 µM (retest, dose inferred, filed as 0.5)
[17] = at 50.0 µM (retest, dose inferred, filed as 5.0)

Measured: growth inhibition

CCOC(=O)/C=C1\CCCn2c1ncc(C(=O)OCC)c2=O
active: [5]; at 50.0 µM 77% | [7]; at 50.0 µM 81.7% | [10]; [17] 94% | [13]; at 50.0 µM 89.8%
inactive: [1]; at 1.2 µM 2% | [1]; at 3.7 µM 5% | [1]; at 11.0 µM 6% | [1]; at 33.0 µM 10% | [1]; at 100.0 µM 17% | [2]; at 1.2 µM -1% | [2]; at 3.7 µM -2% | [2]; at 11.0 µM -2% | [2]; at 33.0 µM -4% | [2]; at 100.0 µM -1% | [3]; at 1.2 µM 3% | [3]; at 3.7 µM 2% | [3]; at 11.0 µM 6% | [3]; at 33.0 µM -2% | [3]; at 100.0 µM 26% | [4]; at 1.2 µM -1% | [4]; at 3.7 µM -8% | [4]; [16] 8% | [4]; at 11.0 µM -3% | [4]; at 33.0 µM 20% | [4]; [17] 30% | [4]; at 50.0 µM 69.5% | [4]; at 100.0 µM 31% | [5]; at 1.2 µM 3% | [5]; at 3.7 µM 4% | [5]; [16] -5% | [5]; at 11.0 µM 7% | [5]; at 33.0 µM 17% | [5]; [17] 42% | [5]; at 100.0 µM 32% | [6]; at 1.2 µM 4% | [6]; at 3.7 µM 2% | [6]; at 11.0 µM 7% | [6]; at 33.0 µM 12% | [6]; at 100.0 µM 18% | [7]; [16] 4% | [7]; [17] 9% | [8]; at 1.2 µM 3% | [8]; at 3.7 µM 4% | [8]; at 11.0 µM 7% | [8]; at 33.0 µM 12% | [8]; at 100.0 µM 13% | [9]; [16] -25% | [9]; [17] 24% | [9]; at 50.0 µM 55.7% | [10]; at 1.2 µM 2% | [10]; at 3.7 µM 0% | [10]; [16] -13% | [10]; at 11.0 µM 4% | [10]; at 33.0 µM 10% | [10]; at 50.0 µM 59.5% | [10]; at 100.0 µM 28% | [11]; at 1.2 µM 2% | [11]; at 3.7 µM 3% | [11]; at 11.0 µM 8% | [11]; at 33.0 µM 15% | [11]; at 100.0 µM 38% | [12]; at 1.2 µM 3% | [12]; at 3.7 µM 5% | [12]; at 11.0 µM 6% | [12]; at 33.0 µM 24% | [12]; at 100.0 µM 51% | [13]; [16] 8% | [13]; [17] 48% | [14]; at 1.2 µM 1% | [14]; at 3.7 µM 5% | [14]; at 11.0 µM 14% | [14]; at 33.0 µM 30% | [14]; at 100.0 µM 55%

Nc1cccc2cc(Cl)cnc12
active: [2]; at 100.0 µM 76% | [4]; [17] 98% | [4]; at 50.0 µM 71% | [4]; at 100.0 µM 87% | [5]; [17] 98% | [5]; at 100.0 µM 78% | [10]; at 100.0 µM 81% | [13]; [17] 100% | [14]; at 33.0 µM 82% | [14]; at 100.0 µM 90%
inactive: [1]; at 1.2 µM -26% | [1]; at 3.7 µM -26% | [1]; at 11.0 µM -28% | [1]; at 33.0 µM -23% | [1]; at 100.0 µM 63% | [2]; at 1.2 µM -3% | [2]; at 3.7 µM 5% | [2]; at 11.0 µM 11% | [2]; at 33.0 µM 39% | [3]; at 1.2 µM -2% | [3]; at 3.7 µM -2% | [3]; at 11.0 µM 7% | [3]; at 33.0 µM 10% | [3]; at 100.0 µM 64% | [4]; at 1.2 µM 18% | [4]; at 3.7 µM 24% | [4]; [16] 62% | [4]; at 11.0 µM 31% | [4]; at 33.0 µM 47% | [5]; at 1.2 µM 12% | [5]; at 3.7 µM 10% | [5]; [16] 53% | [5]; at 11.0 µM 13% | [5]; at 33.0 µM 7% | [5]; at 50.0 µM 20.9% | [6]; at 1.2 µM -36% | [6]; at 3.7 µM -31% | [6]; at 11.0 µM -36% | [6]; at 33.0 µM -31% | [6]; at 100.0 µM 58% | [7]; [16] 3% | [7]; [17] 10% | [7]; at 50.0 µM 59.7% | [8]; at 1.2 µM 2% | [8]; at 3.7 µM -4% | [8]; at 11.0 µM -23% | [8]; at 33.0 µM -16% | [8]; at 100.0 µM 38% | [10]; at 1.2 µM 3% | [10]; at 3.7 µM 10% | [10]; [16] 41% | [10]; at 11.0 µM 8% | [10]; at 33.0 µM 13% | [10]; [17] 18% | [10]; at 50.0 µM 38.5% | [15]; at 1.2 µM -34% | [15]; at 3.7 µM -18% | [15]; at 11.0 µM -20% | [15]; at 33.0 µM -15% | [15]; at 100.0 µM 34% | [11]; at 1.2 µM -40% | [11]; at 3.7 µM -41% | [11]; at 11.0 µM -40% | [11]; at 33.0 µM -33% | [11]; at 100.0 µM 49% | [12]; at 1.2 µM -32% | [12]; at 3.7 µM -31% | [12]; at 11.0 µM -14% | [12]; at 33.0 µM 0% | [12]; at 100.0 µM 64% | [13]; [16] 55% | [13]; at 50.0 µM 67.3% | [14]; at 1.2 µM 13% | [14]; at 3.7 µM 27% | [14]; at 11.0 µM 61%
